# Only some compounds are listed: those with a hit (about 2.9% of all), similar ones and a draw of the others.
# LYPLA1 counter: blocks human lysophospholipase 1, a PME1 counter-screen; O75608; recombinant LYPLA1, FP-Rh probe fluorescence polarization; inhibition, % at 5.9 µM; 320,000 tested, 0.16% active;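 active = inhibition above the mean of all tested compounds plus 3 SD, set per campaign, cut at about 14% in these data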;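 note: inhibitors block serine hydrolase probe labeling of LYPLA1 so polarization falls; 0% = enzyme with DMSO and 100% = wells lacking LYPLA1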
# Target sequence (O75608 whole entry, looked up): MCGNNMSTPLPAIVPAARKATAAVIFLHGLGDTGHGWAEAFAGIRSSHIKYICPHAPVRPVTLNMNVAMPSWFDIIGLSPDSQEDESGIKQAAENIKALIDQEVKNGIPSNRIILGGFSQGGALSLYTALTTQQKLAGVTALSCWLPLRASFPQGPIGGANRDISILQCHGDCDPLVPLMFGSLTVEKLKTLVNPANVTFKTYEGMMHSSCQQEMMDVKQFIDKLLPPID
# PAFAH1B3 FP inh: PAFAH1B3 (human) inhibition. Q15102. recombinant PAFAH1B3, FP-rhodamine probe, fluorescence polarization. inhibition, % at 3.39 µM. 340,000 tested, 0.28% active;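 active = inhibition above the screen-wide average of all tested compounds plus 3 SD, cut at about 25% in these data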;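 note: 0% = enzyme with DMSO only and 100% = wells lacking PAFAH1B3 protein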
# LYPLA2 inh: LYPLA2 (human) inhibition in PME1 counter-screen. O95372. recombinant LYPLA2, FP-Rh probe fluorescence polarization. inhibition, % at 5.9 µM. 320,000 tested, 0.38% active;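 active = inhibition above the screen-wide mean plus 3 SD, limit set per campaign, cut at about 26% in these data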;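 note: 0% = LYPLA2 with DMSO and 100% = wells lacking LYPLA2 enzyme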
# PAFAH2 FP inh: inhibitors of human PAFAH2. Q99487. recombinant PAFAH2, FP-rhodamine activity probe, fluorescence polarization. inhibition, % at 3.39 µM. 340,000 tested, 0.99% active. AID 492956;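 active = inhibition above the mean over all tested compounds plus 3 SD, cut at about 30% in these data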;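 note: inhibitors block probe labeling of enzyme so polarization drops; 0% = enzyme with DMSO and 100% = wells lacking PAFAH2 protein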
# PAFAH1B2 inh: blocks human PAF acetylhydrolase 1b catalytic subunit 2; recombinant PAFAH1B2, FP-rhodamine activity probe, fluorescence polarization; inhibition, % at 3.39 µM; 340,000 tested, 1.2% active; P68402;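 active = inhibition above the mean of all tested compounds plus 3 SD, cut at about 24% in these data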;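 note: 0% = enzyme with DMSO and 100% = wells lacking PAFAH1B2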
# pPAFAH inh: pPAFAH (human) enzyme inhibition | Q13093 | recombinant pPAFAH, FP-rhodamine probe fluorescence polarization | inhibition, % at 3.39 µM | 330,000 tested, 1.5% active | AID 463082;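 active = inhibition above the mean inhibition across the screen plus 3 SD, cut at about 25% in these data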;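 note: inhibitors block binding of the rhodamine activity-based probe so polarization drops; 0% = enzyme with DMSO and 100% = wells lacking pPAFAH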
# Target sequence (Q13093 whole entry, looked up): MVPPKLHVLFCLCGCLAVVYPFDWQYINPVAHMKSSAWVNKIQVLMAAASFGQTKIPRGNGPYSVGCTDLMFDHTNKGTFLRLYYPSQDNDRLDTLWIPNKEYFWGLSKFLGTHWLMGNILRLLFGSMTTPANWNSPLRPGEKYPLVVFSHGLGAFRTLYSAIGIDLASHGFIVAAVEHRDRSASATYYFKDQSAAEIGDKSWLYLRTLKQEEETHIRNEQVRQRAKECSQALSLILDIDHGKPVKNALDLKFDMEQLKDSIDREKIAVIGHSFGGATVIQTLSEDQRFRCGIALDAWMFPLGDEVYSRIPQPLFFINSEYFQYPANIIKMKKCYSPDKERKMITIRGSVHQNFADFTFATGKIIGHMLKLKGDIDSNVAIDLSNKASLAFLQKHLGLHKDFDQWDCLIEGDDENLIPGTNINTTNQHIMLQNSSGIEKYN
# LYPLA1 confirm: LYPLA1 (human) inhibition, confirmation counter-screen; shares compounds with LYPLA1 counter; recombinant LYPLA1, FP-Rh probe fluorescence polarization; inhibition, % at 5.9 µM; 480 tested, 69% active;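 active = mean inhibition across replicates above the hit cutoff set in the primary screen, cut at about 15% in these data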;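 note: loss of FP-Rh probe labeling of LYPLA1 seen as lower polarization; 0% = LYPLA1 with DMSO and 100% = wells lacking LYPLA1 enzyme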
# * hit, by the source's call; x = no result given.
SMILES,LYPLA1 counter,PAFAH1B3 FP inh,LYPLA2 inh,PAFAH2 FP inh,PAFAH1B2 inh,pPAFAH inh,LYPLA1 confirm
COc1ccc(CC(=O)N2CCN(c3ccccc3OC)CC2)cc1,0.6,-3.4,-0.3,4.6,6.1,3.0,x
CN(C)c1ccc(/C=C(\C#N)C(=O)NCc2ccco2)cc1,21.9*,x,24.6,x,x,11.4,14.1
CCOc1ccc(OCCCC(=O)NCCOc2ccccc2OC)cc1,-3.6,-8.4,-3.1,-2.3,4.8,-1.8,x
Cc1ccc(S(=O)(=O)N2CCOCC2)cc1NC(=O)CN1C(=O)NC2(CCCC2)C1=O,x,6.8,x,2.0,4.4,0.6,x
O=C(CC1N=C(Cc2ccccc2)NNC1=O)N/N=C/c1ccc([N+](=O)[O-])cc1 (stereo unspecified),26.1*,5.5,-2.6,5.3,5.5,13.7,22.8*
CCOCCn1c(=NC(=O)c2ccc(S(=O)(=O)N3CCOCC3)cc2)sc2cc(S(N)(=O)=O)ccc21,15.0*,5.1,15.4,0.3,2.0,-1.1,15.0*
Cc1nonc1NC(=O)OCCN1CCOC1=O,4.1,0.3,6.3,0.7,3.4,-3.2,x
Cc1ncc2c(c1OC(=O)c1ccc([N+](=O)[O-])cc1)COC(C)(C)OC2,0.1,2.1,-2.0,-4.4,-3.9,4.6,x
COc1cccc(CC(=O)Nc2ccc(S(=O)(=O)N3CCCCC3)cc2)c1,x,3.0,x,3.9,-0.4,-0.6,x
CSC(=NC#N)N1CCN(c2ccc(Cl)cc2)CC1,16.7*,-3.5,5.8,5.0,7.2,2.9,19.4*
CCC(C)(C)C1CCc2[nH]nc(C(=O)NCC3CC3)c2C1 (stereo unspecified),-2.8,5.8,-2.5,9.6,19.9,0.7,x
COc1ccc2[nH]c(C(=O)N3CCC(CO)(Cc4cccc(C(F)(F)F)c4)CC3)c(C)c2c1,19.0*,4.5,4.1,-0.2,3.5,10.7,26.1*
COc1ccc(C(=O)N/C(=C/c2cccs2)C(=O)NCCCn2ccnc2)cc1OC,-0.4,3.9,0.7,-6.7,4.8,1.7,x
O=C(COc1ccc(Br)cc1)N1CCN(c2ccc([N+](=O)[O-])c(N3CCCCC3)c2)CC1,66.2*,2.4,6.7,-3.2,-0.8,-2.8,76.2*
COc1[nH]c(/N=C/c2ccccc2)c(C#N)c1C#N,16.9*,81.8*,20.5,82.8*,80.8*,6.1,16.5*
COc1ccccc1C(=O)NCC(=O)N=Nc1c(O)n(C(C)C)c2ccccc12,19.9*,4.8,-8.4,-7.0,-0.2,-2.5,26.7*
CN(CCCC1CCCC1)C(=O)c1cc(COc2ccc(F)c(F)c2)on1,16.1*,5.1,12.5,2.8,4.4,11.6,28.1*
COc1cc(S(=O)(=O)NCc2ccccc2)ccc1-n1cnnn1,15.4*,5.8,4.9,-3.9,6.9,-3.1,1.8
O=C(COC(=O)/C=C/c1ccc(S(=O)(=O)N2CCOCC2)cc1)NCc1ccc2c(c1)OCO2,-1.4,-3.9,-5.5,12.1,3.8,7.4,x
Cc1noc(NS(=O)(=O)c2ccc(NC(=O)Nc3ccc(Cl)c(Cl)c3)cc2)c1C,35.4*,17.9,14.1,-18.9,13.6,25.4*,2.2
COCCn1c(CCC(=O)O)ccc1-c1cccs1,2.6,-4.2,-2.1,-3.6,-4.3,6.3,x
O=C(CCNS(=O)(=O)c1cccs1)N1CCN(c2cccc(Cl)c2)CC1,-1.2,6.2,9.4,6.4,2.1,6.3,x
Nc1cc2nsnc2cc1Br,75.7*,59.5*,86.7*,56.3*,43.2*,4.0,72.5*
COCCn1c(=O)[nH]c2cc(C(=O)N3CCN(c4cccc(Cl)c4)CC3)ccc2c1=O,51.9*,0.2,-7.8,-5.9,-1.9,-6.5,1.1
Cc1ccc(OCc2cc(C(=O)N(C)Cc3cnn(-c4ccccc4C)c3)no2)cn1,27.1*,16.1,14.1,-2.6,-1.1,3.9,29.2*
SMILES,LYPLA1 counter,PAFAH1B3 FP inh,LYPLA2 inh,PAFAH2 FP inh,PAFAH1B2 inh,pPAFAH inh,LYPLA1 confirm
O=C(CSc1n[nH]c(=O)[nH]c1=O)Nc1ccc2c(c1)C(=O)c1ccccc1C2=O,14.3*,12.0,16.3,10.1,1.6,23.2,5.4
COc1ccc2c(c1)CCc1c(C(=O)N3CCCc4ccccc43)noc1-2,33.7*,-2.1,9.9,4.2,1.1,2.2,35.1*
O=C(Nc1ccncc1)c1ccc2c(c1)C(=O)N(C1CCCCC1)C2=O,25.7*,-3.9,52.4*,-13.3,-2.0,0.1,30.6*
c1ccc2[nH]c(CN3CCN(c4ncnc5c4oc4ccccc45)CC3)nc2c1,16.6*,9.5,3.6,4.5,0.2,0.6,18.1*
CC(C)CCN(CC(=O)NC(C)(C)C)C(=O)C(=O)Nc1ccc2c(c1)OCCO2,2.9,9.9,-3.4,4.3,3.2,1.0,x
Cc1nc2cc(-c3ccccc3)nn2c(C)c1CCC(=O)NCc1ccco1,-1.4,2.7,1.9,2.0,-4.8,2.6,x
Cc1cc2oc(C(=O)Nc3ccc(S(=O)(=O)Nc4onc(C)c4C)cc3)cc(=O)c2cc1Cl,20.5*,-2.8,9.5,5.5,-2.8,19.5,22.2*
CCN(c1ccc(NC(=O)c2ccc(N3CCCC3=O)cc2)cc1)C(C)C,16.1*,7.1,0.0,6.4,9.3,2.3,16.9*
CCOC(=O)c1c(N)sc(C(O)(C(F)(F)F)C(F)(F)F)c1-c1ccccc1,0.9,9.8,-1.9,-12.2,2.6,-2.9,x
COCCCOc1cc(NCc2ccccc2)c2ncn(C(C)C)c2c1,x,1.6,x,1.7,7.9,9.1,x
CCN(CC)C(=O)[C@H]1C[C@H](CC(=O)NCc2ccc(OC)c(OC)c2)C(=O)N2CCc3c([nH]c4cc(CCC(=O)N(C)C)ccc34)[C@]12C,x,5.0,x,4.7,2.5,0.8,x
Nc1nc(Sc2ccc([N+](=O)[O-])cc2[N+](=O)[O-])n[nH]1,1.9,7.8,7.6,4.3,8.8,8.5,x
O=C(N/N=C(\Cc1ncc[nH]1)c1ccccc1)c1ccncc1,-2.0,-0.7,-1.0,-7.5,1.2,0.6,x
COc1cc(C(=O)OCC(=O)Nc2cc(-c3cc(C)c(C)cc3C)nn2-c2ccccc2)cc(OC)c1OC,-0.8,2.0,2.3,5.8,-2.5,4.0,x
O=C1OCCC1Sc1nc2ccccc2n1-c1ccccc1 (stereo unspecified),1.0,3.0,1.9,8.9,3.0,20.8,x
O=C(COC(=O)C1CCC1)Nc1cccc(Cl)c1,1.8,-1.6,10.7,3.0,0.0,0.4,x
COc1ccc(OCc2nnc(NC(=O)Nc3ccccc3F)s2)cc1,0.5,3.9,-8.9,-7.2,-2.6,1.7,x
COC(=O)c1c(Cl)c2n3ccccc3c(C)c(-c3ccccc3)c-2c1C(=O)OC,15.7*,16.5,19.6,-0.6,0.4,20.1,4.2

# High-throughput results as filed in PubChem BioAssay.
